Laboratory results as given in paper PMC4336329 (PLoS ONE, 2015).
In all, about 310,000 compounds went through this assay and about 2,200 (0.71%) showed an effect of 50% or more. The effect is printed as a negative number. What follows is part of a selection rich in strong results, with near analogues and random picks from the rest.

target: human ether-à-go-go-related gene (hERG) potassium channel (human, UniProt Q12809); assay: primary screen, population patch clamp on CHO cells stably expressing hERG; higher = less effect of the substance
Sequence (Q12809 whole entry, looked up): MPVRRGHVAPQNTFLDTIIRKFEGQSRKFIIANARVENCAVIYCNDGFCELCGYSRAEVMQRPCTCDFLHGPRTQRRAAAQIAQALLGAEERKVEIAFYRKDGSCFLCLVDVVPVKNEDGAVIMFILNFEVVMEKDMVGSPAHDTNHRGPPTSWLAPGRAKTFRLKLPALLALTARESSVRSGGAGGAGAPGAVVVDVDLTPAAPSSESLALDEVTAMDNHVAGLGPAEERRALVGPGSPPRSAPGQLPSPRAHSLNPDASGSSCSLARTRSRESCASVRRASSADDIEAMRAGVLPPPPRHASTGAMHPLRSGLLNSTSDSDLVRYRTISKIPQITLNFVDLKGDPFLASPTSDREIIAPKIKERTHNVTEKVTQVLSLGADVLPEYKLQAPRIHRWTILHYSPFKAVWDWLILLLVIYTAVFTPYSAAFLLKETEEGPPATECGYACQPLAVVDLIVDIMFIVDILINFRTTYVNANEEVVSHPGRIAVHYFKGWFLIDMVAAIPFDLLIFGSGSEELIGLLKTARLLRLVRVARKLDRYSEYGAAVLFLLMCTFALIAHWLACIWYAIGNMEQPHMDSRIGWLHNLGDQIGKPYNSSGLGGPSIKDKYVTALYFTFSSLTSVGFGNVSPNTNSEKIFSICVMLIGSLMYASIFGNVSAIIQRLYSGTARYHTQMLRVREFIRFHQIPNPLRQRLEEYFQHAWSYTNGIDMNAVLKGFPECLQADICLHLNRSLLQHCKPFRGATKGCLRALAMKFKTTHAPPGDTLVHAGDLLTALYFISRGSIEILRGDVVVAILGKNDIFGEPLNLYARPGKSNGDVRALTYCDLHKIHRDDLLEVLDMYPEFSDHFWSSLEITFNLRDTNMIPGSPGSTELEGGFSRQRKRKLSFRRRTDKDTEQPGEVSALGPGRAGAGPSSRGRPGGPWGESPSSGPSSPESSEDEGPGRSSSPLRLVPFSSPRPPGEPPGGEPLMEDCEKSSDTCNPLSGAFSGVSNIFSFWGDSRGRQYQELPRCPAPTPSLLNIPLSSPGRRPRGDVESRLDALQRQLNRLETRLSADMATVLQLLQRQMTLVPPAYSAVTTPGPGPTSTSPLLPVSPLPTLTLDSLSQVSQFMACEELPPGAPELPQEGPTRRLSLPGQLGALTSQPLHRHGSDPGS

| SMILES | hERG current change (%, negative = inhibition) at 1uM |
| --- | --- |
| COc1ccc(CN2CCCC(C(=O)c3ccc(Cl)cc3)C2)cc1Cn1cccn1 (centres unmarked) | -78.4% |
| CC1CCCN(CC(O)COc2ccc(-c3ccccc3)cc2)C1 (centres unmarked) | -57.8% |
| CC(=O)N1N=C(c2ccc(Br)cc2)CC1c1cn(C)c2ccccc12 (centres unmarked) | 9.41% |
| O=C(CN1CCN(C/C=C/c2ccccc2)CC1)NCc1ccc(Cl)cc1 | -72.5% |
| O=C(COc1ccc(S(=O)(=O)N2CCOCC2)cc1)N1CCCCCC1 | 25.1% |
| CCc1cc(=O)oc2cc(C)cc(OCC(=O)NCCCn3ccnc3)c12 | -7.42% |
| CC[C@]12CCCN3CCc4c(n(c5ccccc45)C(=O)C1)[C@@H]32 | -70.5% |
| COc1ccc(C(=O)c2coc3ccc(O)c(CN4CCCC4)c23)cc1 | -56.9% |
| Br.CCCn1c(=N)n(CC(=O)c2ccc(Cl)c(Cl)c2)c2ccccc21 | -17.7% |
| COc1ccc(CN2CCN(c3ccccn3)CC2)c(OC)c1 | -52% |
| CCC(=O)O[C@]1(C(=O)CCl)[C@@H](C)C[C@H]2[C@@H]3CCC4=CC(=O)C=C[C@]4(C)[C@@]3(F)[C@@H](O)C[C@@]21C | 18% |
| CC(C)(C)c1ccc(OCCCC(=O)N2CCOCC2)cc1 | -2.13% |
| O=C(NC1CCN(Cc2ccccc2)CC1)c1ccc2c(c1)[nH]c(=O)n2Cc1ccc(F)cc1 | 6.14% |
| Cl.Clc1cccc(CN2C3=NCCCN3c3ccccc32)c1 | -46.2% |
| Cc1sc(-c2ccccn2)nc1OC(=O)c1ccc(F)cc1F | 16.2% |
| Cl.O=S(=O)(c1ccccc1)N(CC(O)CN1CCCCC1)c1ccccc1 (centres unmarked) | -21% |
| OCCC1CN(CCCc2ccccc2)CCN1Cc1ccc(F)cc1 (centres unmarked) | -12.1% |
| COc1ccc(NC(=O)CN2CCCN(S(=O)(=O)c3ccc(F)cc3)CC2)c(OC)c1 | -8.18% |
| Cc1cc(N2CCN(c3ccccc3)CC2)n2cc(-c3ccccc3)nc2n1 | -16.4% |
| COc1ccc(C(=O)N2CCN(c3ccc([N+](=O)[O-])c(-n4nc(C)cc4C)c3)CC2)cc1 | -80.6% |
| COc1ccc(C(=O)C2CCCN(Cc3cccn3-c3ccccn3)C2)c(C)c1 (centres unmarked) | -84.8% |
| CN(C)c1ccc(/C=C(\NC(=O)c2ccccc2)C(=O)NCCN2CCOCC2)cc1 | 8% |

| SMILES | hERG current change (%, negative = inhibition) at 1uM |
| --- | --- |
| COc1ccc(OCC(=O)Nc2c(C(=O)N3CCC(N4CCCCC4)CC3)oc3ccccc23)cc1 | -82.8% |
| COc1ccc(C2c3ccc4ccccc4c3Oc3ncn(CCO)c(=N)c32)cc1OC (centres unmarked) | -13.9% |
| CCCCCCCCCCOC(=O)Cn1c(COc2ccccc2C)[n+](C)c2ccccc21.[Cl-] | -18% |
| CCC(CC)c1nnc(NC(=O)c2cccc(S(=O)(=O)N3CCc4ccccc43)c2)s1 | 13.3% |
| Cc1ccc(S(=O)(=O)N(CC(O)CN2CCCC2)c2ccccc2)cc1 (centres unmarked) | -44.8% |
| COc1cc(OC)cc(-c2nnc(Nc3nc4c(F)cccc4s3)o2)c1 | 6.96% |
| CC(NC(=O)C(C)N1C(=O)c2cccc([N+](=O)[O-])c2C1=O)c1ccccc1 (centres unmarked) | 14.9% |
| CS(=O)(=O)Nc1ccc(C2=NN(C(=O)c3ccco3)C(c3cccc(F)c3)C2)cc1 (centres unmarked) | -85.9% |
| O=C(CCCC(=O)c1ccc(F)cc1)c1ccc(F)cc1 | 5.62% |
| COc1cnn(Cc2ccccc2)c(=O)c1SCc1ccccc1 | -2% |
| Cc1ccc(C)c(S(=O)(=O)N2CCCOC2CNC(=O)C(=O)NC2CC2)c1 (centres unmarked) | 19.9% |
| CC1CCCN(CCCNC(=O)c2nn(C)c3c2CSc2ccccc2-3)C1 (centres unmarked) | -66.2% |
| CCCCNC(=S)NNC(=O)c1cc(C2CC2)nc2ccccc12 | 13.2% |
| O=C(CNC(=O)c1ccc(F)cc1)c1ccc(Cl)cc1 | 19.6% |
| Cc1cc2oc(C(=O)N3CCN(CCc4ccccn4)CC3)c(C)c2cc1C | -6.88% |
| O=C(Cc1ccc([N+](=O)[O-])cc1)OCc1c(F)cccc1Cl | 14.7% |
| O=C(O)C1C2C=CC(C2)C1C(=O)NCc1ccoc1 (centres unmarked) | 14.3% |
| COC(=O)/C(=C1/Oc2cc(C)oc(=O)c2S1)C(F)(F)F | 13.6% |
| CNCCOc1nc(N2CCOCC2)nc(C)c1[N+](=O)[O-] | 10.1% |
| Cc1cccc(CN2C3=NCCCN3c3ccccc32)c1.Cl | -16.9% |
| Nc1ccc(Sc2ccccc2Cl)nc1 | 0.8% |
| Cc1ccc(CSc2ccc3nnc(-c4cccnc4)n3n2)cc1 | -70.6% |

| SMILES | hERG current change (%, negative = inhibition) at 1uM |
| --- | --- |
| CCOC(=O)c1ccc(NC(=O)N2C[C@@H]3C[C@@H](C2)c2cccc(=O)n2C3)cc1 | 7.4% |
| Cc1ccc(S(=O)(=O)CCC(=O)N2CCN(c3ccc([N+](=O)[O-])cc3)CC2)cc1 | -49.9% |
| O=C(c1cc2c([nH]c1=O)CCCC2)N1CCc2c([nH]c3ccccc23)C1c1ccccc1F (centres unmarked) | 7.44% |
| Cc1ccc(-c2nc(N3CCN(C)CC3)c3ccccc3n2)cc1.Cl | 3.62% |
| CCC(c1nnnn1C1CCCCC1)N1CCN(C2CCCC2)CC1.Cl (centres unmarked) | 11.6% |
| Cc1ccc(Nc2nc(N)nc(CN3CCN(C)CC3)n2)cc1 | 4.62% |
| CCc1ccc(NC(=O)CCn2nc(C)c(S(=O)(=O)N3CCCCC3)c2C)cc1 | 4.67% |
| O=C(Nc1ccnn1C1CCN(C/C=C/c2ccc(F)cc2)CC1)C1CCCC1 | -79.3% |
| Cc1cc(N2CCN(S(=O)(=O)c3ccc(Cl)c(Cl)c3)CC2)c2ccccc2n1 | 4.58% |
| O=C(CN1CCN(C(=O)c2ccccc2F)CC1)Nc1ccc(Br)cc1 | -56.5% |
| COc1ccc2c(c1)c(=O)c(C(=O)c1ccccc1)cn2Cc1ccccc1 | -21.1% |
| Clc1ccc(-c2nnc(NCc3ccccc3)c3ccccc23)cc1 | 4.55% |
| CC(=O)Nc1cc2c(cc1NC(=O)c1cnccn1)OCCO2 | 19.8% |
| CC(=O)Nc1ccc(N(C(=O)c2ccccn2)C(C(=O)NC2CCCCC2)c2ccc(F)cc2)cc1 (centres unmarked) | 12.2% |
| CCOc1cccc(NC(=O)C2CC(=O)N(C)C(=Nc3cccc(F)c3)S2)c1 (centres unmarked) | 9.17% |
| CC(C)(C)C(=O)N1CCN(c2ccnc3cc(Cl)ccc23)CC1 | -55.8% |
| CO/N=C/c1ccc(N2CCN(C(=O)c3ccc(Cl)cc3Cl)CC2)c([N+](=O)[O-])c1 | -18.5% |
| CCOC(=O)/C(=C/Nc1ccc(F)c(F)c1)[N+](=O)[O-] | 13% |
| CCOc1ccc(CN(C)C(C)C(=O)NCCc2ccc(F)cc2)cc1 (centres unmarked) | -57.1% |
| Nc1nc(CN2CCN(c3ccccc3F)CC2)nc(Nc2ccccc2)n1 | 0.21% |
| COc1ccccc1C(=O)NC1CCN(C(=O)Nc2ccc(C)cc2)CC1 | 10.5% |
| O=C(COc1ccc([N+](=O)[O-])cc1)N1CCc2ccccc2C1 | -15% |

| SMILES | hERG current change (%, negative = inhibition) at 1uM |
| --- | --- |
| Cl.NS(=O)(=O)c1ccc(CCNCc2ccccc2OCc2ccc(F)cc2)cc1 | -21.5% |
| CN1CCN(C(=O)c2cc3sccc3n2CC(=O)c2ccccc2)CC1 | -2.93% |
| CCN1CCN(CCCN(Cc2ccco2)C(=S)Nc2ccc(Cl)cc2)CC1 | -18.6% |
| Cc1coc2cc3oc(=O)c(CC(=O)N4C[C@H]5C[C@@H](C4)c4cccc(=O)n4C5)c(C)c3cc12 | 4% |
| CCOc1ccc(C(=O)N2CCN(C(=O)c3ccco3)CC2)cc1OCC | 10.8% |
| CCOc1cc(N2CCOCC2)c(OCC)cc1NC(=O)Cn1nc(C)c([N+](=O)[O-])c1C | 6.15% |
| Cc1ccc(-c2oc3ncnc(N)c3c2-c2ccc(C)cc2)cc1 | -3.25% |
| COc1ccc(S(=O)(=O)N2CCN(C/C=C/c3ccccc3)CC2)cc1NC(C)=O | -54.2% |
| CCn1c(SCC(=O)Nc2nc(C)cs2)nnc1-c1ccoc1C | 10.4% |
| CCCCCCC(=O)Nc1ccc(Cl)cn1 | 12.1% |
| CCCCC(=O)N1CCCC(c2nc3c(nnn3Cc3cc(C)ccc3C)c(=O)[nH]2)C1 (centres unmarked) | 3.86% |
| CCOC(=O)C(=O)NC(C)CCc1ccccc1 (centres unmarked) | 9.43% |
| Cc1cccc(-n2c(C)nc3cc(C(=O)N4CCC5(CC4)OCCO5)ccc32)c1 | -14.2% |
| COc1ccc(N2CCN(C(=O)c3cccc(NC(=O)c4ccco4)c3)CC2)cc1 | -8.07% |
| CCCSc1nnc2n(N)c(=O)c3ccccc3n12 | 11.3% |
| O=C(CN(C(=O)CCC(=O)Nc1nccs1)c1ccc2c(c1)OCO2)NCc1ccc(F)cc1 | 9.89% |
| COc1ccc(C(=O)NC2CC2)cc1OC1CCN(Cc2ccc(F)cc2Cl)CC1 | -62% |
| CCOC(=O)N1CCN(Cc2nc(N)nc(Nc3ccc(OC)cc3)n2)CC1 | -9.74% |
| Cl.O=C(Nc1ccc(Br)cn1)c1ccc(Br)s1 | 13.3% |
| CCOC(=O)c1ccc2c(c1)n(CC)c(/C=C/Nc1ccccc1)[n+]2CC.[I-] | -86.7% |
